The values that follow come from the supplement of paper PMC12067093, “Discovery and optimisation of a covalent ligand for TRIM25 and its application to targeted protein ubiquitination” (Chemical Science, 2025).

Targets with the largest changes are over-represented here; the source holds about 21,000 in all.
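Also: competitive chemoproteomic profiling in live THP-1 cells with an iodoacetamide desthiobiotin (IA-DTB) probe, comparing probe-labelled peptide intensities in compound-treated cells against DMSO-treated controls.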

UniProt Q01085, sequence (Q01085 whole entry, looked up): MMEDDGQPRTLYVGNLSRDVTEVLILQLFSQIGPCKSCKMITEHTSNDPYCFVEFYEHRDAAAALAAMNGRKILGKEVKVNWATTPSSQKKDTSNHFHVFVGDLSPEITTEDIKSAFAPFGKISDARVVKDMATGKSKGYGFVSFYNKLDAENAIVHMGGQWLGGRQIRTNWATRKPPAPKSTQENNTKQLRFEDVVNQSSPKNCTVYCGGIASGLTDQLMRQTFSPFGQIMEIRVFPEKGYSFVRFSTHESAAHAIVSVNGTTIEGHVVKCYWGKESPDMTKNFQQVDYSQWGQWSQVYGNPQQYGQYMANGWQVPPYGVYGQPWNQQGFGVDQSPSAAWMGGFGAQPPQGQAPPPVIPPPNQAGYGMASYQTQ
UniProt Q86TJ2, sequence (Q86TJ2 whole entry, looked up): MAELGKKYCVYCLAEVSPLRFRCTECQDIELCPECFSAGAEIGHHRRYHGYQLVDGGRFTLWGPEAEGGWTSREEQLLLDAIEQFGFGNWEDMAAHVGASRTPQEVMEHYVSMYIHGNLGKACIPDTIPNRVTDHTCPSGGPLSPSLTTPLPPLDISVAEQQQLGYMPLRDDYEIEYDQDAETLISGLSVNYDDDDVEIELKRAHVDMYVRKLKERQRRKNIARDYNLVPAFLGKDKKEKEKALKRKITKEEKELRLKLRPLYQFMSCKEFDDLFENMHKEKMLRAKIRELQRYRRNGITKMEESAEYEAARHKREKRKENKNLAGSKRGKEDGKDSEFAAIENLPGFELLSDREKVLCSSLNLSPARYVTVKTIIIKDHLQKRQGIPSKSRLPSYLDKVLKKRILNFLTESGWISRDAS
UniProt Q12767, sequence (Q12767 whole entry, looked up): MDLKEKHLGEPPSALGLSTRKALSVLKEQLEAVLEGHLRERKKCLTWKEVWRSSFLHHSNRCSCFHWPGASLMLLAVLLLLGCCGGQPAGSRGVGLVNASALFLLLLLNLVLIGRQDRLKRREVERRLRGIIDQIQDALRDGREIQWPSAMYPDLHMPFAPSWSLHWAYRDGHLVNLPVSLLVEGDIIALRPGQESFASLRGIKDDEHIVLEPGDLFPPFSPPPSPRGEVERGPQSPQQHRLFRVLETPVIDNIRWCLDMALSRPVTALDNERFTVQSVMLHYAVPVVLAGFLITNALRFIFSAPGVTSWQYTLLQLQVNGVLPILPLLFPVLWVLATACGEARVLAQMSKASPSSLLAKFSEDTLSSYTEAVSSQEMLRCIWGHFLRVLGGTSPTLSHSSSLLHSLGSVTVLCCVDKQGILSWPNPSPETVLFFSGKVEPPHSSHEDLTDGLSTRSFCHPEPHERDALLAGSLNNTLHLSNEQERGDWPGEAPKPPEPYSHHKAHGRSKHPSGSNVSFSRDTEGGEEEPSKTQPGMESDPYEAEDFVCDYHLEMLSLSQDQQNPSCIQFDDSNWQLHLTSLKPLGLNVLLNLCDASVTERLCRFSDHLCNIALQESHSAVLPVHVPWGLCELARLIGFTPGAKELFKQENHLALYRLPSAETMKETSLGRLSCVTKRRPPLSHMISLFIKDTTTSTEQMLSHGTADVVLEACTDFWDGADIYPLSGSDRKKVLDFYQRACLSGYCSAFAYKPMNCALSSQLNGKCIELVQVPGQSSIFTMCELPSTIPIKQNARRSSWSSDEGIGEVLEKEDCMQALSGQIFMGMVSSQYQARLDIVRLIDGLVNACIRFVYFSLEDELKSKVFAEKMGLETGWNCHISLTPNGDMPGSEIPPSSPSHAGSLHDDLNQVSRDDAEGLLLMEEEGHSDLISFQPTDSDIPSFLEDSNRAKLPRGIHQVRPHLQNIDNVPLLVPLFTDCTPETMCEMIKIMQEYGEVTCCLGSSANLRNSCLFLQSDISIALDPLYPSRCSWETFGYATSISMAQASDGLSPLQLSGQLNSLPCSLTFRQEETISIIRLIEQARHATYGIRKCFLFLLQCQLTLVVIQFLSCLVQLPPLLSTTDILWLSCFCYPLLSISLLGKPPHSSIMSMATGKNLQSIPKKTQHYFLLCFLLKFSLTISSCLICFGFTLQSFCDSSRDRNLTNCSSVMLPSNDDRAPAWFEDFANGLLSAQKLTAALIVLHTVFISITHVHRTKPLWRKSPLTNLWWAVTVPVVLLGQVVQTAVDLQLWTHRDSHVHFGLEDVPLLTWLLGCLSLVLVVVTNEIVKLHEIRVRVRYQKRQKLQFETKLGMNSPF
UniProt Q9Y5B9, sequence (Q9Y5B9 whole entry, looked up): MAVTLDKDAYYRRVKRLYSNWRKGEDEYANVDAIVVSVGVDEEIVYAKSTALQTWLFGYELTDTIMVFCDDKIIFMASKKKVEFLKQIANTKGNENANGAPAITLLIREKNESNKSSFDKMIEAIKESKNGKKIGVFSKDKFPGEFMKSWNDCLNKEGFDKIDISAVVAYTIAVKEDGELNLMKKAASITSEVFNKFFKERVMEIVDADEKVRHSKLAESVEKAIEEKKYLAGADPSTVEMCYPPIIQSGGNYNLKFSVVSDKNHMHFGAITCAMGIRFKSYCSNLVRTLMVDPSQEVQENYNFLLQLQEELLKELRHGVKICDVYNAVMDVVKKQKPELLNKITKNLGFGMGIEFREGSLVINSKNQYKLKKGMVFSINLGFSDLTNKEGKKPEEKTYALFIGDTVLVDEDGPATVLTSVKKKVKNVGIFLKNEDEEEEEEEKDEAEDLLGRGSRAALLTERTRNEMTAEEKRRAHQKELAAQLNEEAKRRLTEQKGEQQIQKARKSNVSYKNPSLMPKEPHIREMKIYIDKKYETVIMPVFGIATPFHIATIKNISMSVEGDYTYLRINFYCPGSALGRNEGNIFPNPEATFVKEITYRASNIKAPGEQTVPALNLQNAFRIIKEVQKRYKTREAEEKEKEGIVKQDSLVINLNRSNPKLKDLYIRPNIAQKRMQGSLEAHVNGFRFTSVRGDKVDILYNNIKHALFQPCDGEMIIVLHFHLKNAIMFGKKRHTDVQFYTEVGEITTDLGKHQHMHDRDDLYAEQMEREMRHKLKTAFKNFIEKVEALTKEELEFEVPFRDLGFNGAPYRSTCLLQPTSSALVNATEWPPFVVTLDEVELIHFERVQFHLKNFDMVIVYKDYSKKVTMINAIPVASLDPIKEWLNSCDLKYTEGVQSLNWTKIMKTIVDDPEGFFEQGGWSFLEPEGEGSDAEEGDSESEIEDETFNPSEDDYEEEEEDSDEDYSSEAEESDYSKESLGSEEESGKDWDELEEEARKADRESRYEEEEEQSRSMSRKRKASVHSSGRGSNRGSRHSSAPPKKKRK
UniProt Q02880, sequence (Q02880 whole entry, looked up): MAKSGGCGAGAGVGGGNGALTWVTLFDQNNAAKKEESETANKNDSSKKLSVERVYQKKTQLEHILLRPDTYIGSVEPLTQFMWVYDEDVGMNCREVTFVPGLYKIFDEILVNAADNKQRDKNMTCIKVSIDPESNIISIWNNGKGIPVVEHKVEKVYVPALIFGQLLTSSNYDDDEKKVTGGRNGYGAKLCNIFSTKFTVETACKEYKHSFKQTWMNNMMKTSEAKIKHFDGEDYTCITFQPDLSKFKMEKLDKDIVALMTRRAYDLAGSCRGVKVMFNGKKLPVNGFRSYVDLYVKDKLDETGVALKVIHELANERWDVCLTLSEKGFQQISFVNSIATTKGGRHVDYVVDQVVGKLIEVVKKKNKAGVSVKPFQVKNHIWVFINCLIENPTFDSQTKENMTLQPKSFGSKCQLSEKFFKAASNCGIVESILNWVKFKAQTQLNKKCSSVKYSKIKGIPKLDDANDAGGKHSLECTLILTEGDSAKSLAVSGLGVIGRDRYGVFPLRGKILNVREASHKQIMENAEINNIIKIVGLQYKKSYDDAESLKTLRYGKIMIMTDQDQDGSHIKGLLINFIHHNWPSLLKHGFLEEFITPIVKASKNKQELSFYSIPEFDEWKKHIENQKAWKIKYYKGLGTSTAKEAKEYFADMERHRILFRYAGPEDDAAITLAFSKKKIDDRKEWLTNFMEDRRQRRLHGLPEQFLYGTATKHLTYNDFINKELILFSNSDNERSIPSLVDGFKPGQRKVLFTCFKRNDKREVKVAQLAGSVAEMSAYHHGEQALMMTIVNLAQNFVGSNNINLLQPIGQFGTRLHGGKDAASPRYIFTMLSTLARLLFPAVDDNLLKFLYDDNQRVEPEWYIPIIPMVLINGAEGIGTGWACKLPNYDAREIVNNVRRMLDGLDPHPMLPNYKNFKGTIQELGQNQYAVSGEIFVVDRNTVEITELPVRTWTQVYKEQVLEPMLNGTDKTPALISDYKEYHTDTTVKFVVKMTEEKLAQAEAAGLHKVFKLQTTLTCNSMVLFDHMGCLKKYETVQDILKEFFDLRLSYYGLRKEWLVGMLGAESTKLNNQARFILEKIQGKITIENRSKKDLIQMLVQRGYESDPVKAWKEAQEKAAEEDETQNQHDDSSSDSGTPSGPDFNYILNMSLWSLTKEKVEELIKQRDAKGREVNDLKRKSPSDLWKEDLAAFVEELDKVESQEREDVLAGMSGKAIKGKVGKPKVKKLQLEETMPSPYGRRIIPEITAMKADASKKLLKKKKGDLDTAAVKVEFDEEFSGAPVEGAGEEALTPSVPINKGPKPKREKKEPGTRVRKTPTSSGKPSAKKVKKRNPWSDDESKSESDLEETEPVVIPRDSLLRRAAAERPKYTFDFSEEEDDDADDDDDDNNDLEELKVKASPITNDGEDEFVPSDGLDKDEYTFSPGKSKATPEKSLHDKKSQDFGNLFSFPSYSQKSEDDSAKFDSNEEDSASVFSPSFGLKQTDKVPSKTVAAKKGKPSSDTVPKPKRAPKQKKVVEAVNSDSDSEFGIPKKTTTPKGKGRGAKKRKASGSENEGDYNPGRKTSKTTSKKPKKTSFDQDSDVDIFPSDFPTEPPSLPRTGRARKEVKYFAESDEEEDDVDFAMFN
UniProt Q969E4, sequence (Q969E4 whole entry): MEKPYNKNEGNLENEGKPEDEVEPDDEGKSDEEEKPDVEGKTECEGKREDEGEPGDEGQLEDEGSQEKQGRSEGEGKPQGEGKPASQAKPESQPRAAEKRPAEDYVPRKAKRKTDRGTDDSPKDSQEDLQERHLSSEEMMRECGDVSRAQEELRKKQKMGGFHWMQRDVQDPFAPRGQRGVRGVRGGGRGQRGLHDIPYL

Compound in one assay: CC1Cc2ccccc2N1C(=O)C1CCCN(C1)C(=O)CCl (mixture of isomers) [TRIM25 ligand 11 (diastereomer mixture)]
The assay is described as follows: probe-labelled cysteine peptide fold change vs DMSO (competition) (log2 fold change); higher = less target engagement (more negative = stronger competition). Conditions: 10 µM; THP-1; incubation time: 4 h.
With “TOP2B_Q02880-2_7_SGGCGAGAGVGGGNGALTWVNNAAK (UniProt Q02880)”, the “probe-labelled cysteine peptide fold change” value is -0.0783.
The same measure, in the same setting: as for “TIAL1_Q01085_205+209_NCTVYCGGIASGLTDQLMR (UniProt Q01085)”, the figure is 0.161; as for “SSH3_Q8TE77_634_TQAFQEQEQGQGQGQGEPCISSTPR (UniProt Q8TE77)”, -0.0571.
In the case of “TLE1_Q04724_47_IKEEFQFLQAQYHSLKLECEK<|>TLE2_Q04725_46_IKEEFQFLQAQYHSLKLECEK (UniProt Q04725+Q04724)”, the “probe-labelled cysteine peptide fold change” value is -0.573.
Turning to “THBS1_P07996_754_IPDDRDNCPFHYNPAQYDYDRDDVGDR (UniProt P07996)”, the “probe-labelled cysteine peptide fold change” value is 0.813.
Take “TCEAL3_Q969E4_44_TECEGKREDEGEPGDEGQLEDEGSQEK (UniProt Q969E4)”: the “probe-labelled cysteine peptide fold change” value was -0.32.
Still for that read-out and setting: as for “SUPT16H_Q9Y5B9_574_INFYCPGSALGR (UniProt Q9Y5B9)”, the figure is 0.121; as for “TADA2B_Q86TJ2_32+35_CTECQDIELCPECFSAGAEIGHHR (UniProt Q86TJ2)”, 0.502; as for “THOC2_Q8NI27_743_DALLDHDLALPLCLLMAQQR (UniProt Q8NI27)”, 0.0629.
The same measure, in the same setting: for “TDRD7_Q8NHU6_284_EDLNQGILQQFEHWPHICTVEK (UniProt Q8NHU6)” the value was 0.0148; for “TGFBRAP1_Q8WUH2_32_VNIECVECCGR (UniProt Q8WUH2)”, -0.0319.
For the target “SUCLG1_P53597_172_LIGPNCPGVINPGECK (UniProt P53597)”, the “probe-labelled cysteine peptide fold change” value is -0.0627.
As to “TBCD_Q9BTW9_457_GACSVGTNVR (UniProt Q9BTW9)”, the “probe-labelled cysteine peptide fold change” value was 0.145.
Same read-out and setting: as for “TET3_O43151_1381_GKPWSPCK (UniProt O43151)”, the figure is -0.294; as for “TMEM94_Q12767_381_CIWGHFLR (UniProt Q12767)”, -0.00858.

Staying with this assay, now noted: 50 µM; THP-1; incubation time: 4 h.
With “STK11IP_Q8N1F8_918_NCVSATEEEVTPQHR (UniProt Q8N1F8)”, the “probe-labelled cysteine peptide fold change” value came to 0.108.
Still for that read-out and setting: as for “TAF2_Q6P1X5_357_CLAQSLAQQFFGCFISR (UniProt Q6P1X5)”, the figure is -0.862.
Same read-out and setting: as for “ST13_P50502_209_LLGHWEEAAHDLALACKLDYDEDASAMLK (UniProt P50502)”, the figure is -0.574; as for “TRIP6_Q15654_362+365+368_AYHPGCFTCVVCHR (UniProt Q15654)”, 0.0784.
Still for that read-out and setting: for “TANC1_Q9C0D5_800_MDALSCFLIK (UniProt Q9C0D5)” the value was 0.0229; for “TARSL2_A2RTX5_546_FQQDDAHIFCTVEQIEEEIK (UniProt A2RTX5)”, 0.235.
“TES_Q9UGI8_22_MGLGHEQGFGAPCLK (UniProt Q9UGI8)”: the “probe-labelled cysteine peptide fold change” value is -0.176.
